Targets with a hit are over-represented here; the source holds about 7,900 in all. About 0.6% of all pairs of compound and target were hits. Unmarked numbers belong to inactive results.

The source of these data is the supplement of paper PMC10849652.

Sequence of UniProt A6NHL2 (A6NHL2 whole entry, looked up): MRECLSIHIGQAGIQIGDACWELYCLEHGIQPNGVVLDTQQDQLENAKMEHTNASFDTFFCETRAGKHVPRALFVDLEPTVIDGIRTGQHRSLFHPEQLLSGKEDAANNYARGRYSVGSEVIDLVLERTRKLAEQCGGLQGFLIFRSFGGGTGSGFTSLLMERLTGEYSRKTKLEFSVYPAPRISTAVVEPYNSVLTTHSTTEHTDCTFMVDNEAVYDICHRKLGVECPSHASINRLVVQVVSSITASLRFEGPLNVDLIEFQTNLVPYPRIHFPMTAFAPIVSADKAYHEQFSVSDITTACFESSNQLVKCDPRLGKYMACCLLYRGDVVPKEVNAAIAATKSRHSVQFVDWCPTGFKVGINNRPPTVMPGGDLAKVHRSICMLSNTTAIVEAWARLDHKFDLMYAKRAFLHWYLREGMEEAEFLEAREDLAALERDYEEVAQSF
Sequence of UniProt Q9BZI7 (Q9BZI7 whole entry, looked up): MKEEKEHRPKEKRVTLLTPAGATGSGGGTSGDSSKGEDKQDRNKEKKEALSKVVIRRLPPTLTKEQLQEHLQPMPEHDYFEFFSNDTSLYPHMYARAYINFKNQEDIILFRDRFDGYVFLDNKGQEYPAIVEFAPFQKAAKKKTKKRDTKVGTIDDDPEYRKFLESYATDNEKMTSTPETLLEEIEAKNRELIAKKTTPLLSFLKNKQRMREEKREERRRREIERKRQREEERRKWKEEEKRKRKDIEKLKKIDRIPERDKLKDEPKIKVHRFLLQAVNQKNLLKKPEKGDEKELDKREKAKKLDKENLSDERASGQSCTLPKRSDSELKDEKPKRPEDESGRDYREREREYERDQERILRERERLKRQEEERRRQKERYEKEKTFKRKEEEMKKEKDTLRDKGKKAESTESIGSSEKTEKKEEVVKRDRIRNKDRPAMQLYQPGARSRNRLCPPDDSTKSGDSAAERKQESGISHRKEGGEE
Sequence of UniProt Q9NYU2 (Q9NYU2 whole entry, looked up): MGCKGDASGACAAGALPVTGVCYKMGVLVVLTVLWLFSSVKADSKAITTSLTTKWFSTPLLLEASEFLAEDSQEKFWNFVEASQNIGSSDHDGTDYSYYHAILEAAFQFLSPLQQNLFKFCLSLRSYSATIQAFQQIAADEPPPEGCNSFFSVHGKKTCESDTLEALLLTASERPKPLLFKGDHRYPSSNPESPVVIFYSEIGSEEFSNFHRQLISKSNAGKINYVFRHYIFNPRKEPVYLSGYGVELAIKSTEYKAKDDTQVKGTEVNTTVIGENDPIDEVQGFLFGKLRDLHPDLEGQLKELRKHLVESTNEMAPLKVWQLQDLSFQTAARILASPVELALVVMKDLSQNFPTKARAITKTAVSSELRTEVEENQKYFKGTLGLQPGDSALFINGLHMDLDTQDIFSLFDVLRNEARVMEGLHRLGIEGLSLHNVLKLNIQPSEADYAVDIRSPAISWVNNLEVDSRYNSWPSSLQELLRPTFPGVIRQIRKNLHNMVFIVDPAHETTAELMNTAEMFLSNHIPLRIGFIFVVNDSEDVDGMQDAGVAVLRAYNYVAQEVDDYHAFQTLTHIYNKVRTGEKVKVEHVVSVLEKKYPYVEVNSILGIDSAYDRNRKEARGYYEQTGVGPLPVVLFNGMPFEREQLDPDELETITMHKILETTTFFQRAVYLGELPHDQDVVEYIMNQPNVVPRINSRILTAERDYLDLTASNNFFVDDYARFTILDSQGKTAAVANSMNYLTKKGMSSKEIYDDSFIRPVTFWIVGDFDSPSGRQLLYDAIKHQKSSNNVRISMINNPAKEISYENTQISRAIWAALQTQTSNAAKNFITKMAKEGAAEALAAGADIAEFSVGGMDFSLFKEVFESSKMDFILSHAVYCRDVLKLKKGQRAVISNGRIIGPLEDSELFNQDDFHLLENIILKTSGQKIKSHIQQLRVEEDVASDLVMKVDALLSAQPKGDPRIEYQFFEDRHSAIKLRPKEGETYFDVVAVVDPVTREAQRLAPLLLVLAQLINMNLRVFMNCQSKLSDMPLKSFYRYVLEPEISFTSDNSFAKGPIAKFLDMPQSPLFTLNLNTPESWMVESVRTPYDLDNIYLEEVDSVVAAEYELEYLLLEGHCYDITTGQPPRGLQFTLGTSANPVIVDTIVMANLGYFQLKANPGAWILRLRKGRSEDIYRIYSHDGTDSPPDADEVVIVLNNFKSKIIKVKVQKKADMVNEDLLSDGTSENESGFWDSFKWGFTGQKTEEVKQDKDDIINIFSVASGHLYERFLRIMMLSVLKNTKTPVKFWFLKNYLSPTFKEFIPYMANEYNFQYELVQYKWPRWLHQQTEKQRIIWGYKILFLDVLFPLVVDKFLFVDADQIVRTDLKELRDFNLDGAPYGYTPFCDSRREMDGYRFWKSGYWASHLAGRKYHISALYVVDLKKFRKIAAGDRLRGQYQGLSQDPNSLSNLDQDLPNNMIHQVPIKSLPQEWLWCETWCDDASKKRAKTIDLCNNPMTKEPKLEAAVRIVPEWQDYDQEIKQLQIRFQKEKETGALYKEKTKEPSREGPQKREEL
Sequence of UniProt Q9Y2I8 (Q9Y2I8 whole entry, looked up): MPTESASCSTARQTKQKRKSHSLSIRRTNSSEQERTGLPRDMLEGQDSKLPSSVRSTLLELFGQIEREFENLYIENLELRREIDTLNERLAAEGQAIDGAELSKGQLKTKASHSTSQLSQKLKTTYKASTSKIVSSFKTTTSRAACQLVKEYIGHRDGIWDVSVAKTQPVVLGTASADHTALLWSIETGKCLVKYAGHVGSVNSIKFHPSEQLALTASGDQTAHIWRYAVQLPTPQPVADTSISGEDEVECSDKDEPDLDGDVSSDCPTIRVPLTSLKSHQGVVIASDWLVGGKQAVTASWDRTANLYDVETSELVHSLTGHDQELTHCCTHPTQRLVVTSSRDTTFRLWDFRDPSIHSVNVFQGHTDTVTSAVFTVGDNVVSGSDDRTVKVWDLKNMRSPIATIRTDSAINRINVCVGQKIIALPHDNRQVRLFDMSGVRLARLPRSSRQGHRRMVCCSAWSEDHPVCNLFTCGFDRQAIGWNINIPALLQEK
Sequence of UniProt Q9H270 (Q9H270 whole entry, looked up): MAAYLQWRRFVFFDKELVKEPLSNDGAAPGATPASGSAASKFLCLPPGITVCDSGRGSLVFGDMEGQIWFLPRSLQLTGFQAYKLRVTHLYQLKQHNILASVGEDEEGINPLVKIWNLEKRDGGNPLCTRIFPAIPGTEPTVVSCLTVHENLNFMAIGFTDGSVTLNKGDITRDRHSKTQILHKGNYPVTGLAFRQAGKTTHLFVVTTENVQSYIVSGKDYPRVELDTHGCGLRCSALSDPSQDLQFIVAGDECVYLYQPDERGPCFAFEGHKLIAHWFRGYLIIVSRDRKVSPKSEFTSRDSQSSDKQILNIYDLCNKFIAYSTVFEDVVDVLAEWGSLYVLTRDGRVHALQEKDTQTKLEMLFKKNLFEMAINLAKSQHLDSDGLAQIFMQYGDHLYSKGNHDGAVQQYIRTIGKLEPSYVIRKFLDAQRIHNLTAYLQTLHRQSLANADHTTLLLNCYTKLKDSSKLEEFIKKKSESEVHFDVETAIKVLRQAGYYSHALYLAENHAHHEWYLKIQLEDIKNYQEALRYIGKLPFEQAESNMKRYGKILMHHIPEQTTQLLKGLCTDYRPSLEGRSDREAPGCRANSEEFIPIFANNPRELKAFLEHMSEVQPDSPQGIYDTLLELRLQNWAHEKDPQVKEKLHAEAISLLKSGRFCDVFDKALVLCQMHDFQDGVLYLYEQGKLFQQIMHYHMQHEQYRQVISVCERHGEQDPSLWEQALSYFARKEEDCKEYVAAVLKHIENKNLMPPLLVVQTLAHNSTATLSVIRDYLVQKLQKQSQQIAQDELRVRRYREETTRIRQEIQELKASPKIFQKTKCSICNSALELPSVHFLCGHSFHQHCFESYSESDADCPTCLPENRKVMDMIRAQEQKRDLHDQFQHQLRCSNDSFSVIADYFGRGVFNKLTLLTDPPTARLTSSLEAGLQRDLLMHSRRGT
Sequence of UniProt Q8NDZ6 (Q8NDZ6 whole entry, looked up): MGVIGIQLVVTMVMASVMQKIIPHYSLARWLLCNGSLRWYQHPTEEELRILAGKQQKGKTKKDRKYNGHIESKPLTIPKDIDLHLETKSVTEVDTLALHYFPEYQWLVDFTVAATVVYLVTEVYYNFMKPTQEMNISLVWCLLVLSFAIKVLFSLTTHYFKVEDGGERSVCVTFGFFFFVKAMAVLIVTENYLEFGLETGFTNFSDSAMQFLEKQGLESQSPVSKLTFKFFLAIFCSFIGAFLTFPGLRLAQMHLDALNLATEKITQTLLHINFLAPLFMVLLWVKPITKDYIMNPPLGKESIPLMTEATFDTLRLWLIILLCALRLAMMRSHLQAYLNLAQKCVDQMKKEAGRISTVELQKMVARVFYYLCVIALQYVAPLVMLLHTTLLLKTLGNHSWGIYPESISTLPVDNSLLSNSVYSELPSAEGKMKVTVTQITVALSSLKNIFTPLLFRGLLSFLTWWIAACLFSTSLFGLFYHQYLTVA
Sequence of UniProt Q8WVY7 (Q8WVY7 whole entry, looked up): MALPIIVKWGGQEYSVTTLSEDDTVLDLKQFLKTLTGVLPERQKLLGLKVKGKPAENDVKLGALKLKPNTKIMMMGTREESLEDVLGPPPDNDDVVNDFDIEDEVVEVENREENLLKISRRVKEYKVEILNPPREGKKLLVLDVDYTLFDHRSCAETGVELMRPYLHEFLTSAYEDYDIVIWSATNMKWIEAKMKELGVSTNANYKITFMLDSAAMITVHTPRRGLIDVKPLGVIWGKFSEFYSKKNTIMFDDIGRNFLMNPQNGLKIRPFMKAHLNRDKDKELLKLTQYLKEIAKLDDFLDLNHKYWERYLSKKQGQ
Sequence of UniProt P21796 (P21796 whole entry, looked up): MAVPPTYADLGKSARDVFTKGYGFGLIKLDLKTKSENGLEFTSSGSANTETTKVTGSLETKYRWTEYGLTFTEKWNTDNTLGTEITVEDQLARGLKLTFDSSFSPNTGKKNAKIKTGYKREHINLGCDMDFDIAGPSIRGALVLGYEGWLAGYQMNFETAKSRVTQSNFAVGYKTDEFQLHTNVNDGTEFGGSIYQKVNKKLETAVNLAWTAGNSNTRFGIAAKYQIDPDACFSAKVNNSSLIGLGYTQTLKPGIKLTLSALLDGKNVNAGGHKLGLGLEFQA

Compound in this test: NC(=O)c1cnc(N[C@@H]2CCCC[C@@H]2N)nc1Nc1cccc(-n2nccn2)c1
Briefly: log2 fold change, soluble protein after heating vs DMSO (PISA); higher = thermal stabilisation; K562 cells, 10 uM, 30 min; active = over 0.2 and 3.5 SD of the protein, either way, in both replicates (recomputed). An outline of the steps:
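Soluble protein was defined as the supernatant after 21,000xg for 90 min. It came from K562 cells at 2×10^6 cells/mL given 10 μM compound for 30 min, heated in aliquots for 3 min across 48°C-58°C, pooled, and extracted in PBS with 0.5% NP-40 at 4°C, and was quantified by TMTpro 16plex LC-MS/MS with equalised channel sums. Thermal stability against control samples, from duplicates, is reported as log2 fold change.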
With VPS11 (UniProt Q9H270), the log2 fold change is -0.053.
The value for TNFRSF8 (UniProt P28908) was 0.128; that for UGGT1 (UniProt Q9NYU2) was -0.025.
Next, WDR37 isoform 2 (UniProt Q9Y2I8): -0.01; WDR41 (UniProt Q9HAD4): -0.005.
Take UBLCP1 (UniProt Q8WVY7): the log2 fold change was -0.009.
As for VRK2 (UniProt Q86Y07), the log2 fold change is 0.04.
On to WNK1 isoform 7 (UniProt Q9H4A3), for which the log2 fold change was 0.001.
UPF3B (UniProt Q9BZI7): the log2 fold change was 0.11.
Take TTC38 (UniProt Q5R3I4): the log2 fold change is 0.113.
The value for WRB (UniProt O00258) was 0.019.
With VPS50 (UniProt Q96JG6), the log2 fold change was -0.073.
The value for VDAC1 (UniProt P21796) was 0; that for USP14 (UniProt P54578) was -0.006; that for XPO5 (UniProt Q9HAV4) was -0.068.
Next, TMEM223 (UniProt A0PJW6): -0.14.
The value for TMEM161B (UniProt Q8NDZ6) was 0.029.
As for TUBAL3 (UniProt A6NHL2), the log2 fold change was -0.082.
The value for TMEM263 (UniProt Q8WUH6) was -0.335; that for VTA1 (UniProt Q9NP79) was 0.018.
Next, XPNPEP3 (UniProt Q9NQH7): -0.007; TNPO1 (UniProt Q92973): -0.039; WDR11 (UniProt Q9BZH6): -0.164.
